In the library only some 7.5% were active in any assay of this set; here they are far more common.
NPC1 promoter act: activators of NPC1 promoter | Huh7 NPC1 promoter luciferase reporter, 24 h | Potency, µM (doses to about 9.22 µM), hits mostly activators | 320,000 compounds, 2.4% hits; also: nearly all actives have a fitted effect of over 60% in size
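Luciferase expression driven by the NPC1 promoter was measured in stably transfected Huh7 cells after a 24 h compound incubation, using a luciferase reagent and a luminescence read.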
Rab9 promoter act: activators of Rab9 promoter | Potency, µM (titrated, usually from 9.22 µM), most hits filed as activators | Huh7 Rab9 promoter-luciferase reporter, luminescence, 24 h | 320,000 compounds, 2.8% hits; also: nearly all actives have a fitted effect of over 60% in size
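Cell-based reporter: Huh7 stable for Rab9 promoter-driven luciferase, plated in reduced-serum medium with 10% FBS at 1500 cells/well, compound-treated 24 h at 37 °C, luminescence read after 10 min reagent.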
ELG1 genotoxic: inducers of genotoxicity in HEK293T ELG1-luciferase cells | HEK293T ELG1-luciferase reporter, luminescence, 16 h | Potency, µM (top dose mostly 46 µM), usual class: activators | 330,000 compounds, 1.3% hits; also: nearly all actives have a fitted effect of over 60% in size
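HEK293T cells expressing luciferase-tagged ELG1 were treated with compound or DMSO for 16 hr at 37°C. Luciferase activity was then read after 30 min with ONE-Glo at room temperature; rising signal flags genetic stress.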
SMN2 splice up: enhancers of SMN2 splice variant expression | HEK293 SMN2-luciferase splicing reporter, luminescence, 30-36 h | Potency, µM (highest dose often 46.1 µM), most hits filed as activators | 210,000 compounds, 2.8% hits; also: nearly all actives have a fitted effect of over 55% in size
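HEK293 cells carry an SMN2 minigene-luciferase reporter in which exon 7 inclusion puts luciferase in frame. Cells were seeded at 2000 cells/well, attached for 10-12 hours, then exposed to compounds for 30-36 hours at 37C before ONE-Glo luminescence.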
FLuc counter: firefly luciferase modulation, counter-screen for miR-21 project; P08659; purified FLuc, Km substrates, luminescence inhibition; Potency, µM (titrated, usually from 57.5 µM), usual class: inhibitors; 360,000 compounds, 6.9% hits; also: nearly all actives have a fitted effect of over 55% in size
Target sequence (P08659 whole entry, looked up): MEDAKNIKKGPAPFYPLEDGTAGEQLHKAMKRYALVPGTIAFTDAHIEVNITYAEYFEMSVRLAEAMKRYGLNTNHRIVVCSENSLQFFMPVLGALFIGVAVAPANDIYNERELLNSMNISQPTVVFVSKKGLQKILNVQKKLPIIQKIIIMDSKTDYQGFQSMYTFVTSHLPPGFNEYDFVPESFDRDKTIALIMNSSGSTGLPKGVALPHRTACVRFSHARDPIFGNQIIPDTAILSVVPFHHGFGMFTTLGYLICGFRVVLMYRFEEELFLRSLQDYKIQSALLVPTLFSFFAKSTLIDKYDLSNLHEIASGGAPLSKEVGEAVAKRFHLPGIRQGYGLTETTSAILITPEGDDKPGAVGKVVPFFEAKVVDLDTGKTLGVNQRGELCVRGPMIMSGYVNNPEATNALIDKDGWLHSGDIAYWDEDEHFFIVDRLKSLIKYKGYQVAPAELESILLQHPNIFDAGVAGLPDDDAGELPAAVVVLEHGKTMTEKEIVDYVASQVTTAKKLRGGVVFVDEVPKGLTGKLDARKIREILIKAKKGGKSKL
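Purified P. pyralis luciferase, 10 nM final, with Km-level 10 uM D-luciferin and 10 uM ATP in 50 mM Tris acetate pH 7.5, 10 mM Mg acetate, 0.01% Tween-20, 0.05% BSA; 6-point qHTS titration about 60 µM downward; luminescence read.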
KinaseGlo FLuc: blocks Kinase-Glo luciferase, a counter-screen artifact; Potency, µM (series often up to 38.3 µM), actives largely listed as inhibitors; 200,000 compounds, 0.28% hits; Kinase-Glo luciferase, ATP luminescence, 8 min; Q27757; also: nearly all actives have a fitted effect of over 60% in size
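Recombinant Kinase-Glo luciferase, 10 uM ATP (linear range), luciferin; imidazole pH 7.2 / KCl / MgCl2 / Tween / BSA buffer; 8 min RT; luminescence.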
Hits are given with their value; 0 = inactive; ? = inconclusive; - = no result shown; [ ] = another dose, or the depositor's remark. Calls follow the shape of the dose curve; as a rule, active = well fitted curve in the direction sought with a large enough effect; inconclusive = small, poorly fitted or top-dose-only effect, or another doubt; inactive = no such curve, though single readings can be large; an effect the other way counts as inactive or inconclusive.

SMILES	NPC1 promoter act	Rab9 promoter act	ELG1 genotoxic	SMN2 splice up	FLuc counter	KinaseGlo FLuc
CCCSc1nn2c(=O)c3ccccc3nc2s1	4µM	2µM	2.9µM	35µM	7.6µM	0
Clc1ccc(CN=C2Nc3ccccc3CS2)cc1	3.16µM	2.24µM	?	12.6µM	6.01µM	0
CC(C)(C)n1ncc2c(=O)n(CC(=O)Nc3ccccc3)cnc21	0	0	0	0	0	0
CN(C)c1ccc(NC(=O)Cn2cc3c(n2)CCCC3)cc1	0	0	?	0	19µM	0
CCOc1ccccc1-c1nnc(CS(=O)(=O)c2ccccc2)o1	?	0	0	-	0	-
O=C(NNC(=O)c1cc(-c2cccnc2)nc2ccccc12)Nc1ccc(Cl)cc1	0	0	0	0	24µM	0
C=CCNC(=S)NNC(=O)c1cc(-c2cccnc2)nc2ccccc12	0	0	0	-	9.5µM	-
Oc1c(C(c2ccc(Cl)cc2)N2CCOCC2)sc2nc(-c3ccco3)nn12 (stereo unspecified)	-	-	-	-	0	-
Cc1ccccc1OCC(O)Cn1nnc2ccccc21 (stereo unspecified)	?	3.5µM	?	11µM	21µM	0
O=C(OCC(=O)N1CCCC1)c1c[nH]c2ccccc12	0	0	0	-	-	-
O=C(Nc1ccc(NC(=O)c2ccc(Cl)cc2Cl)cc1)c1cccs1	0	0	0	-	0	-
O=c1nc(N/N=C/C=C/c2ccccc2)cn[nH]1	0.5µM	0.35µM	2.1µM	-	4.8µM	-
CCCc1cc(=O)n2[nH]c(-c3ccccc3)cc2n1	4µM	2.8µM	?	11µM	17µM	0
COc1ccccc1NC(=O)CSc1ccc(-c2ccccn2)nn1	0	0	?	-	0	-
Cc1ccc(C(=O)NCCc2ccc(S(N)(=O)=O)cc2)cc1-n1cnc2cccnc21	-	-	-	-	0	-
COC(=O)c1n[nH]n(-c2ccccc2)c1=O	-	-	-	0	0	-
CCOC(=O)c1[nH]c(C)c(CCC(=O)Nc2ccc(N(CC)CC)cc2C)c1C	-	-	-	-	0	-
Cc1oc2ccc(OC(=O)c3cccs3)cc2c1C(=O)OC(C)C	0	0	0	0	0	0
O=C(Nc1ccc2oc(-c3ccccc3)nc2c1)c1ccco1	1.8µM	2.5µM	?	13µM	4.8µM	0
COC(=O)c1ccc(OCC(=O)c2ccc(C)c(C)c2)cc1	0	0	0	0	?	0
COc1cc(Cl)c(C)cc1NC(=O)Cn1cc(S(=O)(=O)N2CCC(C)CC2)c2ccccc2c1=O	-	-	-	0	0	-
O=C(Nc1nncs1)c1cc2c(s1)CCC2	?	2.82µM	?	?	6.75µM	0
Cc1ccc(N2CC(NC(=O)c3ccco3)CC2=O)cc1 (stereo unspecified)	-	-	-	-	0	-
COc1ccc(-c2cc(O)cc(O)c2)cc1	?	?	6.5µM	?	6.7µM	0
Cc1cc(/C=N/Nc2ncnc(N)c2[N+](=O)[O-])c(C)n1-c1ccccc1	?	0	?	-	0.0757µM	-
SMILES	NPC1 promoter act	Rab9 promoter act	ELG1 genotoxic	SMN2 splice up	FLuc counter	KinaseGlo FLuc
COc1ccccc1-c1nnc(NC(C)=O)s1	?	?	?	25µM	6.7µM	0
COc1ccc(-c2cc(-c3ccc(C)cc3)n[nH]2)c(O)c1	1.3µM	1.3µM	?	-	4.8µM	-
NC(=O)c1ccsc1NC(=O)c1ccc(N2CCCC2=O)cc1	2.24µM	0.631µM	1.64µM	17.8µM	3.01µM	?
Cc1cccc(C(=O)n2c(=S)nc3cc(C)ccn32)c1	0.562µM	0.251µM	0.461µM	-	0.19µM	-
CNC(=O)c1cc2cc(OC)ccc2oc1=O	0	0	0	0	0	0
CC(=O)c1cccc(Nc2nc(-c3cccc([N+](=O)[O-])c3)cs2)c1	0	0	1.46µM	11.2µM	0	0
COc1ccc(C(=O)Nc2nnc(SCC(=O)Nc3ccc(NC(C)=O)cc3)s2)c(OC)c1	0.35µM	0.63µM	?	-	0.085µM	-
CC1CCc2c(C(=O)Nc3nccs3)csc2C1 (stereo unspecified)	?	?	?	?	4.78µM	0
O=C(Nc1cc(Cl)ccc1N1CCOCC1)c1ccco1	0	0	0	-	0	-
Cc1noc(C)c1C(=O)N1CCC[C@@]2(CCN(c3cccc(-c4ccccc4)c3)C2)C1	-	-	-	0	-	0
Cc1cc(C)n(CCc2nc(-c3ccc(F)cc3)cs2)n1	0	0	0	-	0	0
Cc1cc(C)c(C#N)c(SCc2ccc(C(=O)O)cc2)n1	0	0	0	-	0	-
O=C(NC1CCCCC1)c1ccc(N2CCCC2=O)cc1	?	0	?	?	?	0
CCCc1cc(=O)n2[nH]c(NC(=O)c3ccccc3Cl)nc2n1	-	-	-	0	0	-
Cc1cc(NC(=O)c2cc(-c3ccc(F)cc3)on2)nn1Cc1ccc(Cl)cc1	-	-	-	0	0	-
CCOC(=O)c1ccc2nc3c(cc2c1)CCS3	?	0	?	0	19µM	0
Cc1ccc2nc(SCC(=O)Nc3ncccn3)[nH]c2c1	0	0	0	-	0	-
COc1ccccc1/C=C/C=N/n1c(-c2cc(-c3ccccc3)n[nH]2)n[nH]c1=S	0	0	0	-	5.4µM	-
COc1ccc(C(=O)/C=C/c2ccc(O)cc2)cc1	0	0	0	-	8.5µM	-
O=C(O)Cn1c(SCc2ccccc2)nc2ccccc21	0	0	0	0	?	0
CSCCC(NC(=O)c1ccc(Cl)cc1Cl)C(=O)NNC(=O)c1ccncc1 (stereo unspecified)	0	0	0	-	15µM	-
CC(NC(=O)CCc1nnc(-c2ccc(-c3ccccc3)cc2)o1)c1nc2ccccc2[nH]1 (stereo unspecified)	0	0	0	-	10.7µM	0
CC1CN(C(=O)CSc2nc(-c3ccc(F)cc3)cs2)CC(C)O1 (stereo unspecified)	0	0	0	0	0	0
Cc1cccc(C)c1OCc1cc(C(=O)NC2CCC2)no1	0	0	0	-	?	-
O[C@@H](c1cc(-c2ccc(Cl)cc2)nc2ccccc12)C1CCCCN1 (stereo partly specified)	-	-	-	0[9.22 µM]	-	0[7.66 µM]
SMILES	NPC1 promoter act	Rab9 promoter act	ELG1 genotoxic	SMN2 splice up	FLuc counter	KinaseGlo FLuc
COc1ccc(Nc2nc3ccccc3n3c(N)nnc23)cc1	-	-	-	0	9.5µM	-
Cc1ccc(S(=O)(=O)N2CCC(N3CCN(Cc4ccccc4)C(=O)C3=O)CC2)cc1C	-	-	-	-	0	-
CC(=O)Nc1ccc(OC(=O)CC2SC(=O)NC2=O)cc1 (stereo unspecified)	0	0	0	0	0	0
O=C(Nc1ccccn1)c1ccc(-c2ccccc2)cc1	0.1µM	0.089µM	?	-	0.21µM	-
CCOc1cc(/C=N/Nc2ccccc2Cl)ccc1OCC(=O)O	0	0	?	0	21µM	0
CCCOc1ccc(C(=O)Nc2ccc3c(c2)OCCO3)cc1	0.35µM	0.56µM	2.9µM	-	1.2µM	-
COc1ccc2[nH]c3c(N4CC(C)OC(C)C4)ncnc3c2c1 (stereo unspecified)	0	0	0	0	0	0

Screening data as filed in PubChem BioAssay.
